Compound activity (PubChem)
Rows were chosen to be rich in hits. Some 11% of all compounds tested hit in one or more screens of this group.
JMJD2A Tudor: JMJD2A Tudor domain (human) inhibition; AlphaScreen JMJD2A-Tudor / H3K4me3 peptide binding; Potency, µM (highest dose often 114 µM), inactives show at the top dose activity change, negative = inhibition, usual class: inhibitors; 4.4% of 390,000 active; note: potency is the fitted concentration of half-maximal effect; % is set by controls: 0 for no effect and ±100 for the full control effect; nearly all actives have a fitted effect of over 50% in size
HP1b binding inh: inhibitors of HP1-beta chromodomain binding to methylated histone tails. AID 540317. Potency, µM (doses to about 114 µM), for the others: at the highest dose activity change, negative = inhibition, usual class: inhibitors. 0.56% of 390,000 active. AlphaScreen HP1-beta / biotin-H3K9me3 peptide binding. P83916; note: potency is the fitted concentration of half-maximal effect; nearly all actives have a fitted effect of over 70% in size
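Compound inhibition of the preformed complex between 50 nM HP1-beta and 50 nM biotinylated H3K9me3 peptide was read by AlphaScreen. Buffer was PBS pH 7.4 with 0.01% Tween-20. Incubations ran 30 min at room temperature, with 10 ug/mL donor/acceptor beads.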
PI5P4K alpha inh: blocks human PI5P4K alpha kinase activity. max response, %. 1.2% of 330,000 active. P48426. PI5P4Kalpha enzyme, ADP-Glo luminescence, 60 min; hits give low values; active = max response of -50% or lower; inconclusive = between -30% and -50%; inactive = -30% or higher; note: value at the top dose of about 77 µM; % is set by controls: 0 for no effect and ±100 for the full control effect
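qHTS, 1536-well: enzyme/substrate mix, compound by pin tool, 5 microM ATP final; RT 60 min; ADP-Glo reagents 1 (45 min) then 2 (30 min); luminescence.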
BAZ2B inh: BAZ2B (human) inhibition. Q9UIF8. AlphaScreen BAZ2B-H3K14Ac peptide displacement. Potency, µM (series often up to 114 µM), for the others: at the top dose activity change, negative = inhibition, usual class: inhibitors. 4.4% of 360,000 active; note: potency is the fitted concentration of half-maximal effect; % is set by controls: 0 for no effect and ±100 for the full control effect; nearly all actives have a fitted effect of over 60% in size
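Complex of BAZ2B and biotin-H3K14Ac (50 nM apiece) forms over 30 min at RT, then faces library compounds up to 110 uM for another 30 min; AlphaScreen beads added, 20 min dark incubation, luminescence read.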
L3MBTL1 block: L3MBTL1 (human) inhibition; AID 485360; AlphaScreen L3MBTL1–H3K9me1 peptide binding; 0.66% of 230,000 active; Q9Y468; Potency, µM (doses to about 57.1 µM), for the others: top-dose activity, negative = inhibition, usual class: inhibitors; note: potency is the fitted concentration of half-maximal effect; % is set by controls: 0 for no effect and ±100 for the full control effect; nearly all actives have a fitted effect of over 60% in size
Target sequence (Q9Y468 whole entry, looked up): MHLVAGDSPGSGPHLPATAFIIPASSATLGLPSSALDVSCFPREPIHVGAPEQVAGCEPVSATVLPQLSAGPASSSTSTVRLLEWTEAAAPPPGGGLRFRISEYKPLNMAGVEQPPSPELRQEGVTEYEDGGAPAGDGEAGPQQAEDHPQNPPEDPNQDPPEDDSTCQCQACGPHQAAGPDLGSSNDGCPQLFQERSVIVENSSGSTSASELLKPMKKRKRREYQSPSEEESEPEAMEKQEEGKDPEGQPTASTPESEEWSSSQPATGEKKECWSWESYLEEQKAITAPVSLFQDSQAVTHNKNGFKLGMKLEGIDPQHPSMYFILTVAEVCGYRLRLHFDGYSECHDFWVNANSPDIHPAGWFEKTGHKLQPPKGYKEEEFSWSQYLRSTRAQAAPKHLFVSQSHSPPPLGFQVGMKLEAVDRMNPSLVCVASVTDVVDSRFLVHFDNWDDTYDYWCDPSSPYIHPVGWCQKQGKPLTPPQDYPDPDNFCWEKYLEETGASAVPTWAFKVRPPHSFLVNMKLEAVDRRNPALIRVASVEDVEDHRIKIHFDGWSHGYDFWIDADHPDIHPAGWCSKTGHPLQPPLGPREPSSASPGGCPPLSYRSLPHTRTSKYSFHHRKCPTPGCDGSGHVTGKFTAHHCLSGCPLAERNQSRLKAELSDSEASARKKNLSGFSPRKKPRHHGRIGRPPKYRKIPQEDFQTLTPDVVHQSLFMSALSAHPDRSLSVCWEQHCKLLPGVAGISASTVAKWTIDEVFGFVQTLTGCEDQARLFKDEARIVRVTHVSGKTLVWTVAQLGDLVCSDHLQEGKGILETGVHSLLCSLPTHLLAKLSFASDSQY
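First, the protein-peptide complex forms for 30 min at room temperature (L3MBTL1 50 nM, biotinylated H3K9me1 peptide 75 nM). Next, compounds are pin-transferred and incubated 30 min. Finally, AlphaScreen beads are added and read after 30 min.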
G9a inh: G9a (human) methyltransferase inhibition | G9a H3K9 monomethylation, AlphaScreen, 2 h | Potency, µM (series often up to 102 µM), for the others: at the highest dose activity, negative = inhibition, hits mostly inhibitors | 8.8% of 350,000 active; note: potency is the fitted concentration of half-maximal effect; % is set by controls: 0 for no effect and ±100 for the full control effect; nearly all actives have a fitted effect of over 75% in size
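G9a (20 nM) preincubated 15 min RT with compounds, then 500 nM biotinylated H3K9 peptide and 20 uM SAM added; 2 h RT reaction. Monomethyl-H3K9 product detected by AlphaScreen with anti-H3K9me1 antibody, streptavidin donor and anti-rabbit IgG acceptor beads.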
* hit, by the source's call; ? = inconclusive; nt = no result shown; [ ] = remark or other dose. Unless noted, calls come from the whole dose curve; as a rule, active = well fitted inhibition curve with a large enough effect; inconclusive = small, poorly fitted or top-dose-only effect; inactive = no such curve, though single readings can be large or run the other way.

SMILES	JMJD2A Tudor	HP1b binding inh	PI5P4K alpha inh	BAZ2B inh	L3MBTL1 block	G9a inh
COc1ccc(-c2csc(Nc3ncccc3C)n2)cc1	?	-2%	11	-9%	-9%	18µM*
CN(C)c1ccc([N+](=O)[O-])cc1C(=O)O	-5%	33%	5	2%	-1%	-9%
COc1ccccc1NC(=O)C(=O)NCC(c1ccco1)N1CCc2ccccc21 (centres undefined)	-34%	-7%	7	-11%	-2%	?
O=C(NCc1ccc2[nH]c3c(c2c1)CCCC3)c1ccc(S(=O)(=O)N2CCOCC2)cc1	-35%	-7%	2	?	-6%	40µM*
Cc1cccc(N2CCN(CCCNC(=O)Cn3ncc4c([nH]c5ccccc54)c3=O)CC2C)c1 (centres undefined)	-23%	3%	nt	-15%	nt	-4%[59 µM]
c1ccc(C2CNCCc3ccccc32)cc1 (centres undefined)	-7%	22%	-2	-10%	nt	-2%
CCCN1C(=O)C2(c3ccccc31)c1c(oc3ccc(F)cc3c1=O)C(=O)N2CCCOC(C)C (centres undefined)	-13%	23%	nt	-1%	nt	-35%[59 µM]
CC(C)c1nnc(N2C(=O)c3oc4ccccc4c(=O)c3C2c2ccco2)s1 (centres undefined)	-11%	18%	-1	10%	1%	2%[59 µM]
Cc1ccc(-c2csc(N(CCO)CCCn3c(C(F)(F)F)nc4cc(C(F)(F)F)ccc43)n2)cc1	-35%	4%	8	?	-5%	25µM*
Nc1ccc(N2CCN(CCCCN3C(=O)C4CCCN4C3=O)CC2)cc1 (centres undefined)	?	-28%	-12	?	0%	10µM*
O=C1NC(=O)/C(=C/c2cccc(O)c2)N1	-7%	29%	-64*	-28%	50%	-4%[12.7 µM]
CCCCN(CCCN)c1ccc(Br)cn1	-21%	13%	nt	nt	nt	nt
CCNc1ccc(S(=O)(=O)N(C)C)cc1NCC(=O)Nc1ccc(Br)cc1F	?	-28%	9	?	?	14µM*
CCOC(=O)N1CCc2c(sc(NC(=O)Cc3ccccc3)c2C(=O)c2ccc(OC)cc2)C1	-31%	7%	-2	-35%	-29%	?
CCc1ccc(NCc2cc3ccc(OC)cc3n(CC(=O)Nc3ccc(C)c(Cl)c3)c2=O)cc1	-8%	13%	nt	-22%	nt	4%[59 µM]
COc1ccc(NC(=O)CSc2ncnc3sc(C)cc23)cc1	-19%	-15%	0	-13%	nt	-4%
NC(=S)NN=C(c1ccc(F)cc1)C1CC1	?	?	-1	nt	nt	nt
CCOC(=O)c1c(NC(=O)CC)sc2c1CCN(Cc1ccccc1)C2	-32%	12%	8	-5%	-3%	nt
CCOc1ccccc1CN1CCNC(=O)C1CC(=O)NC1CCCCC1 (centres undefined)	-27%	40%	2	-18%	nt	-5%[0.0925 µM]
COc1ccc(C2NC(=O)N(C)C3=C2C(=O)N(c2cccc(Cl)c2)C3)cc1 (centres undefined)	-24%	0%	nt	?	nt	-5%[59 µM]
CC(C)N(C(=O)c1ccccc1-c1ccccc1)C(C)C	-10%	23%	4	10%	nt	4%[59 µM]
COc1ccc(NC(=O)c2c(NCc3cccs3)sc3c2CCCCC3)c(OC)c1	45µM*	?	nt	?	nt	8.9µM*
CN(C)c1ccc(/C=N/NC(=O)C[n+]2ccccc2)cc1	-12%	-3%	-1	nt	nt	nt
CN(C)c1ccc(-c2nc(NCCc3cnc[nH]3)c3ccccc3n2)cc1	nt	nt	nt	nt	nt	1%[0.501 µM]
COc1ccc(OC)c(C2C(C(=O)c3sc(C)nc3C)=C(O)C(=O)N2CCN2CCOCC2)c1 (centres undefined)	-10%	39%	1	2%	1%	45µM*
SMILES	JMJD2A Tudor	HP1b binding inh	PI5P4K alpha inh	BAZ2B inh	L3MBTL1 block	G9a inh
COC(=O)CSc1nc2nc(C)c(Br)cc2[nH]1	-32%	21%	0	2%	nt	7.9µM*
COc1ccc2[nH]c(S(=O)Cc3ncc(C)c(OC)c3C)nc2c1 (centres undefined)	50µM*	nt	-12	-29%	nt	16µM*
COc1ccc(N2CSC3=C(C#N)C(c4cccs4)CC(=O)N3C2)cc1 (centres undefined)	-12%	9%	nt	50µM*	?	2.8µM*
Cc1cccc(-n2ncc3c(NNC(=O)c4ccccc4Cl)ncnc32)c1	-28%	14%	nt	8%	nt	29%[59 µM]
Cc1cc(F)ccc1NC(=O)CCS(=O)(=O)c1cccc2nsnc12	-16%	15%	nt	1%	nt	-9%[59 µM]
Cc1ccc(C)c(-n2c(-c3ccncc3)n[nH]c2=S)c1	11µM*	27%	0	-20%	nt	16µM*
COc1cccc(Cn2c(=O)c3[nH]cnc3n(-c3ccccc3C)c2=O)c1	-15%	45%	-5	-25%	nt	71µM*
CCCCN(C)CCn1c(=S)[nH]c2cc(OCC)c(OCC)cc2c1=O	-13%	59%	1	-22%	nt	11µM*
O=C(NCC1CCN(Cc2ccc(F)cc2)CC1)c1cc2ccc3cccnc3c2[nH]1	-21%	10%	nt	1%[57.1 µM]	nt	-9%[59 µM]
CCOC(=O)CN1C(=O)C(O)=C(C(C)=O)C1c1ccccc1 (centres undefined)	?	7%	1	79µM*	nt	-37%[2.33 µM]
COc1ccc(C(C)=O)cc1CSc1nnc(Nc2ccc(C)cc2C)s1	?	-9%	-3	-20%	-12%	35µM*
CCC1(OC(=O)CN(C)C)C(=O)OCc2c1cc1n(c2=O)Cc2cc3c(N)cccc3nc2-1 (centres undefined)	16µM*	-10%	-2	nt	nt	nt
Cn1c(=O)c(=O)n(C)c2cc(S(=O)(=O)N3CCN(c4ccccc4)CC3)ccc21	-10%	28%	nt	nt	nt	-18%[59 µM]
Cn1cccc1CC(=O)N/N=C/c1cc([N+](=O)[O-])ccc1Cl	-21%	-2%	-28	?	?	45µM*
Nc1cccn2c(-c3ccc(Cl)c(Cl)c3)cnc12	50µM*	?	-18	40µM*	?	45µM*
Cc1ccc(S(=O)(=O)ON2C(=O)c3ccccc3C2=O)c(C)c1	50µM*	45µM*	-25	13%	8%	7.9µM*
O=C(CCC1N=C2c3ccccc3N=C(SCc3ccc(F)cc3)N2C1=O)N1CCN(c2ccccc2)CC1 (centres undefined)	-32%	15%	nt	-27%	nt	?
CC(=O)N(C)c1ccc(NC(=S)NC(=O)/C=C/c2ccco2)cc1	-6%	12%	-28	?	nt	23%[59 µM]
CC1(C)Cc2noc(N)c2C(C)(C)N1O	32µM*	17%	4	-7%	?	?
Cc1ccc2c(c1)cc(C(=O)NCc1ccccc1C)n2C	-5%	17%	nt	0%	nt	7%[59 µM]
CC(C)c1ccc(S(=O)(=O)/N=C2/C=C(Sc3ncn[nH]3)C(=O)c3ccccc32)cc1	7.1µM*	18µM*	-79*	45µM*	?	1.6µM*
